According to PubChem BioAssay AID1159580 (chemical genetic matrix, 2015):
The whole screen tested about 5,500 compounds, of which about 2,000 (36%) were called active. Not shown: some 18% with an inconclusive outcome. Rule as the data show it: active = normalized growth mostly below about 0.91 (no sharp cut-off); inconclusive = no clear call, values can overlap the other calls; inactive = mostly above about 0.92. This is one part of the list.

Experiment: chemical genetic growth profiling, strain panel (AID 1159580);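 also: tested at 20 µM; growth read once vehicle control cultures reached saturation at 30 °C; 1 = growth at the plate median or of vehicle wells; lower values mean less growth of the strain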
Conditions: S. cerevisiae deletion strains, growth OD

Measured: normalized growth

CC(C)CCCC(C)N (configuration not stated)
inactive: locus YAL021C, strain ccr4, active compounds read low 1.03 | locus YAL026C, strain drs2, active compounds read low 1.02 | locus YAL030W, strain snc1, active compounds read low 1.02 | locus YBL061C, strain skt5, active compounds read low 1.02 | locus YBR009C, strain hhf1, active compounds read low 1.02 | locus YBR023C, strain chs3, active compounds read low 1.03 | locus YBR171W, strain sec66, active compounds read low 1.05 | locus YBR231C, strain swc5, active compounds read low 1.02 | locus YBR279W, strain paf1, active compounds read low 1.02 | locus YCL011C, strain gbp2, active compounds read low 1.04 | locus YCL016C, strain dcc1, active compounds read low 1.02 | locus YCL061C, strain MRC1, active compounds read low 1.01 | locus YCL069W, strain vba3, active compounds read low 1.03 | locus YCR088W, strain abp1, active compounds read low 1.03 | locus YDL005C, strain med2, active compounds read low 1.04 | locus YDL040C, strain nat1, active compounds read low 1.02 | locus YDR001C, strain nth1, active compounds read low 1.02 | locus YDR069C, strain doa4, active compounds read low 1.04 | locus YDR137W, strain rgp1, active compounds read low 0.99 | locus YDR159W, strain sac3, active compounds read low 0.97 | locus YDR195W, strain ref2 1.03 | locus YDR297W, strain sur2, active compounds read low 1.02 | locus YDR334W, strain swr1, active compounds read low 1.03 | locus YDR335W, strain msn5, active compounds read low 1.04 | locus YDR392W, strain spt3, active compounds read low 0.963 | locus YEL003W, strain gim4, active compounds read low 1.02 | locus YEL037C, strain rad23, active compounds read low 1.04 | locus YEL061C, strain CIN8 (second series), active compounds read low 1.01 | locus YER015W, strain faa2, active compounds read low 1.02 | locus YER016W, strain bim1, active compounds read low 1.05 | locus YER111C, strain swi4, active compounds read low 1.04 | locus YER155C, strain BEM2 (second series), active compounds read low 1.03 | locus YFR010W, strain ubp6, active compounds read low 1.01 | locus YGL167C, strain pmr1, active compounds read low 1.03 | locus YGL173C, strain kem1, active compounds read low 1.01 | locus YGL227W, strain vid30, active compounds read low 1.04 | locus YGL240W, strain doc1, active compounds read low 0.983 | locus YGL253W, strain hxk2, active compounds read low 1.04 | locus YHR013C, strain ard1, active compounds read low 1.03 | locus YHR027C, strain rpn1, active compounds read low 1.02 | locus YHR142W, strain chs7, active compounds read low 1.05 | locus YJL092W, strain hpr5, active compounds read low 1.02 | locus YJL095W, strain BCK1 (second series), active compounds read low 1.03 | locus YJL115W, strain asf1, active compounds read low 1.03 | locus YJL129C, strain trk1, active compounds read low 1.04 | locus YJL154C, strain vps35, active compounds read low 1.03 | locus YJL164C, strain tpk1, active compounds read low 1.03 | locus YJL166W, strain qcr8, active compounds read low 1.02 | locus YJL187C, strain SWE1, active compounds read low 1.02 | locus YKL160W, strain elf1, active compounds read low 1.03 | locus YKR026C, strain gcn3, active compounds read low 1.02 | locus YKR091W, strain srl3, active compounds read low 1.01 | locus YLL001W, strain dnm1, active compounds read low 1 | locus YLL026W, active compounds read low 1.01 | locus YLL041C, strain sdh2, active compounds read low 1.03 | locus YLR027C, strain aat2, active compounds read low 1.03 | locus YLR221C, strain rsa3, active compounds read low 1.01 | locus YLR258W, strain gsy2, active compounds read low 1.01 | locus YLR262C, strain YPT6 (second series), active compounds read low 0.999 | locus YLR320W, strain mms22, active compounds read low 0.977 | locus YLR342W, strain FKS1, active compounds read low 1.03 | locus YLR357W, strain rsc2, active compounds read low 1.06 | locus YLR370C, strain arc18, active compounds read low 1.03 | locus YLR384C, strain iki3, active compounds read low 1.03 | locus YML120C, strain ndi1, active compounds read low 1.02 | locus YMR058W, strain fet3, active compounds read low 1.01 | locus YMR125W, strain sto1, active compounds read low 1.04 | locus YMR129W, active compounds read low 1.02 | locus YMR205C, strain PFK2, active compounds read low 1.01 | locus YMR231W, strain pep5, active compounds read low 1.03 | locus YNL071W, strain lat1, active compounds read low 1.03 | locus YNL209W, strain ssb2, active compounds read low 1.03 | locus YNL248C, strain rpa49, active compounds read low 1.07 | locus YNL322C, strain KRE1 (second series), active compounds read low 1.04 | locus YNR049C, strain mso1, active compounds read low 1.03 | locus YOR001W, strain rrp6, active compounds read low 1.02 | locus YOR070C, strain gyp1, active compounds read low 1.02 | locus YOR080W, strain dia2, active compounds read low 1.03 | locus YOR083W, strain WHI5, active compounds read low 0.968 | locus YOR106W, strain vam3, active compounds read low 1.04 | locus YOR265W, strain rbl2, active compounds read low 1.02 | locus YOR270C, strain vph1, active compounds read low 1.14 | locus YOR290C, strain snf2, active compounds read low 1.03 | locus YPL051W, strain arl3, active compounds read low 1.02 | locus YPL078C, strain atp4, active compounds read low 1.04 | locus YPL106C, strain sse1, active compounds read low 1.05 | locus YPL240C, strain hsp82, active compounds read low 1.03
